Measured values: PubChem BioAssay (NCATS)
Records with an inconclusive call do not appear. Entries that show only a call come without a potency. Activity calls are given as the source filed them. The call rests on the fitted dose curve; in most records, active means well fitted curve in the direction sought with a large enough effect; inconclusive means small, poorly fitted or top-dose-only effect, or another doubt; inactive means no such curve, though single readings can be large; an effect the other way counts as inactive or inconclusive.

Key:
[1] = qHTS for differential inhibitors of proliferation of Plasmodium falciparum line GB4 (AID 1816); conditions: Potency: Plasmodium falciparum GB4 proliferation inhibition;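 further: potency means the concentration at half of the fitted maximal effect; parasite growth measured after 72 h incubation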
[2] = qHTS for differential inhibitors of proliferation of Plasmodium falciparum line 3D7 (AID 1876);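 further: parasite growth measured after three days of culture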
[3] = qHTS for differential inhibitors of proliferation of Plasmodium falciparum line D10 (AID 1877);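 further: parasites grown with compound for 72 h before DNA staining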
[4] = qHTS for differential inhibitors of proliferation of Plasmodium falciparum line Dd2 (AID 1882); conditions: Potency: Plasmodium falciparum Dd2 proliferation inhibition;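 further: series mostly up to about 29 µM; compound exposure of 72 h on infected erythrocytes; nearly all actives have a fitted effect of over 65% in size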
In short: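 SYBR Green I DNA fluorescence read-out, ex 485/em 535 nm. Signals were normalized to 0.29 uM artemisinin and DMSO wells, then corrected using vehicle-only plates flanking each stack. Parasite growth ran 72 h in erythrocytes before lysis.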

[5] = qHTS for differential inhibitors of proliferation of Plasmodium falciparum line W2 (AID 1883); conditions: Potency: Plasmodium falciparum W2 proliferation inhibition;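 further: potency means the concentration at half of the fitted maximal effect; parasites grown with compound for 72 h before lysis and staining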
[6] = qHTS for differential inhibitors of proliferation of Plasmodium falciparum line HB3 (AID 1886); conditions: Potency: Plasmodium falciparum HB3 proliferation inhibition;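 further: parasites grown with compound for 72 h before SYBR Green readout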
[7] = target: Ferritin light chain (Equus caballus) (UniProt P02791); test: qHTS Validation Assay for Identification of Novel General Anesthetics (AID 2323); further: series mostly up to about 77 µM
Chain of Ferritin light chain (Equus caballus) (P02791 2-175 limits assumed): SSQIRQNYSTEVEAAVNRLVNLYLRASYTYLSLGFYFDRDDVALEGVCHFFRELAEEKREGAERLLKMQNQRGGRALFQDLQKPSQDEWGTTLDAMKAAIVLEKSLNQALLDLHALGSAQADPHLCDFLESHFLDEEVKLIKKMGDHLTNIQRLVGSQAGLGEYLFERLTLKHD
In short: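 Fluorescence at 535 nm (excitation 380 nm) reported loss of 1-AMA binding to horse-spleen apoferritin (10 uM) in PBS with 50% saturated 1-aminoanthracene, after 10 min room-temperature incubation with compound; values from Hill fits of normalized response.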

[8] = target: ATP-dependent DNA helicase Q1 (Homo sapiens) (UniProt P46063); test: qHTS Validation Assay for Inhibitors of RecQ-Like Dna Helicase 1 (RECQ1) (AID 2353)
Chain of ATP-dependent DNA helicase Q1 (Homo sapiens) (P46063 whole entry, looked up): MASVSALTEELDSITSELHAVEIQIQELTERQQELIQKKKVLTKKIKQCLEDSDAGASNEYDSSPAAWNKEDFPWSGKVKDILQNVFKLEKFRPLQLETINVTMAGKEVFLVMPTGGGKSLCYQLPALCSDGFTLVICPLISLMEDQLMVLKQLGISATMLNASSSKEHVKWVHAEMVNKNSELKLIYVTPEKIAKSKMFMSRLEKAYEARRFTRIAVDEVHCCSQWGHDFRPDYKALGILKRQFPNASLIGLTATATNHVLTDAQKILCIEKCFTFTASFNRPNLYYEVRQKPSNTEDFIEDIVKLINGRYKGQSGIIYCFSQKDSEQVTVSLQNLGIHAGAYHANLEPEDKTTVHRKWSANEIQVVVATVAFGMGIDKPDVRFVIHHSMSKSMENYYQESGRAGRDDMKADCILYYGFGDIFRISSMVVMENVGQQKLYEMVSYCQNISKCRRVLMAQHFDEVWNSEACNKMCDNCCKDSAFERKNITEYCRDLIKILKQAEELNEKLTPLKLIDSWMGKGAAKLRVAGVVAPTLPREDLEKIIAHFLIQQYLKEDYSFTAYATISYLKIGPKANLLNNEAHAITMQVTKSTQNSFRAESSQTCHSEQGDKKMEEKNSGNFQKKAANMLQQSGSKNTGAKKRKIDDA
In short: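 50 nM RECQ1T1 preincubated 15 min with compound in Tris pH 8.0 buffer with MgCl2, DTT, Tween-20 and 2.5 ug/ml poly(dI-dC); started with 200 nM TAMRA/BHQ-2 forked duplex and 2 mM ATP. Unwinding read as fluorescence (525/598 nm), two reads 2 h apart.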

[9] = target: RecQ-like DNA helicase BLM (Homo sapiens) (UniProt P54132); test: qHTS Validation Assay for Inhibitors of Bloom's syndrome helicase (BLM) (AID 2364)
In short: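 BLM 50 nM in 25 mM Tris-HCl pH 8.0, 5 mM NaCl, 2 mM MgCl2, 1 mM DTT, 0.01% Tween-20, 2.5 ug/ml poly(dI-dC); 15 min cpd preinc, RT. Start: 200 nM forked DNA + 2 mM ATP (final). TAMRA read, 2 reads 2 h apart.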

[10] = Validation screen for small molecules that induce DNA re-replication in MCF 10A normal breast cells (AID 463097); further: nearly all actives have a fitted effect of over 60% in size
In short: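 Image-based qHTS: normal breast cells are incubated with compound for 48 hr, stained with Hoechst, and scanned for total nuclear fluorescence. Compounds raising the fraction of nuclei with elevated DNA content count as re-replication inducers.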

[11] = Quantitative high throughput screen for delayed death inhibitors of the malarial parasite plastid, 96 hour incubation (AID 488745); further: series mostly up to about 29 µM; nearly all actives have a fitted effect of over 70% in size
In short: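 P. falciparum carrying an integrated firefly luciferase reporter, grown in erythrocytes (2% hematocrit, 0.1% parasitemia final) in RPMI 1640/0.5% Albumax, was exposed to compound for 96 h (two generations) at 37 C, 5% CO2. Luminescence decrease indicated growth inhibition.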

[12] = Quantitative high throughput screen for delayed death inhibitors of the malarial parasite plastid, 48 hour incubation (AID 488752); further: nearly all actives have a fitted effect of over 65% in size
In short: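 Erythrocytes infected with P. falciparum carrying an integrated firefly luciferase reporter (2% hematocrit, 0.1% parasitemia final) were exposed to compounds in RPMI 1640/0.5% Albumax for 48 h at 37 C, 5% CO2. Growth inhibition was scored as reduced luminescence.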

[13] = target: M-phase phosphoprotein 8 (Homo sapiens) (UniProt Q99549); test: qHTS Validation Assay for Inhibitors for MPP8 Chromodomain Interactions with Methylated Histone Tails (AID 488949);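 further: 50 nM MPP8 with 50 nM peptide preformed then compounds added for 30 min; AlphaScreen signal from MPP8 chromodomain bound to biotinylated H3K9me3 peptide; top concentration of the series differs between compounds; nearly all actives have a fitted effect of over 55% in size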
Chain of M-phase phosphoprotein 8 (Homo sapiens) (Q99549 whole entry, looked up): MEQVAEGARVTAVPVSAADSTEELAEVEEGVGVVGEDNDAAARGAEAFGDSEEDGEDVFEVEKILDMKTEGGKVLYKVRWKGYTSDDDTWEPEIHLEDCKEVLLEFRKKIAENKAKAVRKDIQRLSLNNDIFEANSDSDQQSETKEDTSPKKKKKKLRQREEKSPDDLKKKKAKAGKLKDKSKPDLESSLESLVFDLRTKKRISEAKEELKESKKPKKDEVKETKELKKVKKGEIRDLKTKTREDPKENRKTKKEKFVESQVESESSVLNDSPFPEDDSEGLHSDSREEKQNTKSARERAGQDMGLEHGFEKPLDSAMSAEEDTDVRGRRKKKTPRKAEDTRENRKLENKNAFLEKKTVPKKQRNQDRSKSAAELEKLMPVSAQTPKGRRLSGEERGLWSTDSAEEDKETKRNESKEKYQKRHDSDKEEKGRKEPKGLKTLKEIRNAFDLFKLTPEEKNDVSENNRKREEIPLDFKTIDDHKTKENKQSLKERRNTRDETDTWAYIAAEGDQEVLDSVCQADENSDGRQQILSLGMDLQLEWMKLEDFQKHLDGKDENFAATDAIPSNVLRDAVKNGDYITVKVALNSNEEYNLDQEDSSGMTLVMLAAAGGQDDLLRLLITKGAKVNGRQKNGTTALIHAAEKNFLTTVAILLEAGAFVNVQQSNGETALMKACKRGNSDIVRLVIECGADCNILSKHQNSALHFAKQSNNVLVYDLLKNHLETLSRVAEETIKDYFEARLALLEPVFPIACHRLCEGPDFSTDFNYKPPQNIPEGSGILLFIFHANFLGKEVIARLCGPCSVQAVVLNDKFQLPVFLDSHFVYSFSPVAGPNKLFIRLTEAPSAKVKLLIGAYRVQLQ
In short: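 50 nM MPP8 + 50 nM b-H3K9me3 peptide, PBS pH 7.4/0.01% Tween-20, 30 min RT; + cpd 30 min RT; + AlphaScreen donor/Ni-chelate acceptor beads 10 ug/mL final, 30 min dark; luminescence read.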

[14] = target: Transient receptor potential cation channel subfamily V member 1 (Homo sapiens) (UniProt Q8NER1); test: HTS Assay for Compounds that Act as Enhancers of the Vanilloid Receptor 1 (AID 488979)
Chain of Transient receptor potential cation channel subfamily V member 1 (Homo sapiens) (Q8NER1 whole entry, looked up): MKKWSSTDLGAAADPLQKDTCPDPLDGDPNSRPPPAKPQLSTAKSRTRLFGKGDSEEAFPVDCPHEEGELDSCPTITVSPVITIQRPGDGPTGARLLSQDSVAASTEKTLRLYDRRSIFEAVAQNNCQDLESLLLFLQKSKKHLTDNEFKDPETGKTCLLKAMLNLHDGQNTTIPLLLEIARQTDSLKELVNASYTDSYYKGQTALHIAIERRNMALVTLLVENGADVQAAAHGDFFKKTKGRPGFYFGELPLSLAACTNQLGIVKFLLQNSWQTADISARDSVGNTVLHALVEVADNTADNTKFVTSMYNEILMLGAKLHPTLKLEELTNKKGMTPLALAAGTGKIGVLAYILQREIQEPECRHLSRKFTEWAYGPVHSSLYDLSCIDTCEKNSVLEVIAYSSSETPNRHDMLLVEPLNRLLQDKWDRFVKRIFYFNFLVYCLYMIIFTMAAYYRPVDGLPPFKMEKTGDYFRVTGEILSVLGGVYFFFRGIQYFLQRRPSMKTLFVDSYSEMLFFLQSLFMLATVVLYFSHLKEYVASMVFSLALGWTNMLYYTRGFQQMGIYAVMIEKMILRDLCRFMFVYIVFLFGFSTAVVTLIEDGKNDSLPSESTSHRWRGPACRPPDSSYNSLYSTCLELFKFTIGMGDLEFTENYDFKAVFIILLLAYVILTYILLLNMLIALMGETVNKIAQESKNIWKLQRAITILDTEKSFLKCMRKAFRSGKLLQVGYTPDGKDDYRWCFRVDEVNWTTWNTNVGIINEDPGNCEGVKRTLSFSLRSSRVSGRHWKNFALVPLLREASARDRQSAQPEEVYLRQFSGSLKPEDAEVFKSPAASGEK
In short: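 TRPV1-expressing cells loaded with Fluo-8 calcium dye; compounds added and calcium influx read kinetically for 3 min (agonist phase), then capsaicin at EC20 added and read 2 min more for enhancement. Fluorescence ex 480/em 520 nm.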

[15] = target: Thyrotropin receptor (Homo sapiens) (UniProt P16473); test: qHTS Assay for Antagonists of the Thyroid Stimulating Hormone Receptor (AID 488980); further: series mostly up to about 58 µM
Chain of Thyrotropin receptor (Homo sapiens) (P16473 whole entry, looked up): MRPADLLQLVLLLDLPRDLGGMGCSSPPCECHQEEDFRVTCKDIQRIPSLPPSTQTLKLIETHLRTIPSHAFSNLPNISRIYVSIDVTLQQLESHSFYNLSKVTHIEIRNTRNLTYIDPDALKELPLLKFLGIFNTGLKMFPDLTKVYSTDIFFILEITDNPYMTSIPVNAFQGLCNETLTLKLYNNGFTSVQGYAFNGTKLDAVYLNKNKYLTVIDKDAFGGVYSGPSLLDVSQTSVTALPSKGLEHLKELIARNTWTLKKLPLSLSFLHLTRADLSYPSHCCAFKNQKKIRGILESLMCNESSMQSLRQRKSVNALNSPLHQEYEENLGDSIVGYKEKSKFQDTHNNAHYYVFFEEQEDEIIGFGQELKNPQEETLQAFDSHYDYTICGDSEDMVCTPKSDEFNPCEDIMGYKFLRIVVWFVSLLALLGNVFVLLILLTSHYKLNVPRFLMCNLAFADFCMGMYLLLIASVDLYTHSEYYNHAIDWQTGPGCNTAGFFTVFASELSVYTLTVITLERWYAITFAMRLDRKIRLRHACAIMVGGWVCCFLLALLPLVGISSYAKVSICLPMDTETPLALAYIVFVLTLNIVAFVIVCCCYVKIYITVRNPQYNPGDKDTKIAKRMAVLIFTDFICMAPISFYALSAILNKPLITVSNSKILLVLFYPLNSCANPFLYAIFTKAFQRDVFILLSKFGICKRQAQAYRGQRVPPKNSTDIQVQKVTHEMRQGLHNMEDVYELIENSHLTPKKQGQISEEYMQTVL
In short: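 Readout is cAMP by HTRF competition between cellular cAMP and cAMP-d2 for a cryptate-labelled antibody. Antagonism was assessed in TSHR-transfected HEK293 cells stimulated with 4 nM TSH (EC80, final) in the presence of RO 20-1724.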

[16] = target: Galactokinase (Homo sapiens) (UniProt P51570); test: qHTS Validation Assay for Inhibitors of Human Galactokinase (GALK) (AID 493189)
Chain of Galactokinase (Homo sapiens) (P51570 whole entry, looked up): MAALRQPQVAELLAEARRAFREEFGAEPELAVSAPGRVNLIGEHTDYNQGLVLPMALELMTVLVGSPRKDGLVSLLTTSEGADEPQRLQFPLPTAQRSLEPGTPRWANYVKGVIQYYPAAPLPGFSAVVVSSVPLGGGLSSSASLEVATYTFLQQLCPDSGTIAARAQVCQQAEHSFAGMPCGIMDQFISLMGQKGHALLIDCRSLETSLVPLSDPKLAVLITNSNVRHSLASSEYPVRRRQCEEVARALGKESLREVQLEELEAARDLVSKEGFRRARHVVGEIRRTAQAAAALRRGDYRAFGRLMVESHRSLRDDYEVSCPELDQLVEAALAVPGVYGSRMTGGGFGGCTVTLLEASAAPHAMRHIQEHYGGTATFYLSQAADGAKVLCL
In short: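 5 nM GALK / 100 uM galactose / 35 uM ATP, 20 mM HEPES pH8.0, 5 mM MgCl2, 60 mM NaCl, 1 mM DTT, 0.01% BSA (final). RT 1 h; Kinase-Glo Plus luminescence.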

[17] = Validation screen for small molecules that induce DNA re-replication in SW480 colon adenocarcinoma cells (AID 504364)
In short: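 SW480 cells seeded at 250 per well were exposed to compound or DMSO for 48 hr at 37 C, 5% CO2, then stained with Hoechst for 40 min. DNA content per nucleus was imaged (405 nm ex, 500-530 nm em).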

[18] = target: DNA dC->dU-editing enzyme APOBEC-3G (Homo sapiens) (UniProt Q9HC16); test: qHTS for inhibitors of Vif-A3G interactions: Validation (AID 588379)
Chain of DNA dC->dU-editing enzyme APOBEC-3G (Homo sapiens) (Q9HC16 whole entry, looked up): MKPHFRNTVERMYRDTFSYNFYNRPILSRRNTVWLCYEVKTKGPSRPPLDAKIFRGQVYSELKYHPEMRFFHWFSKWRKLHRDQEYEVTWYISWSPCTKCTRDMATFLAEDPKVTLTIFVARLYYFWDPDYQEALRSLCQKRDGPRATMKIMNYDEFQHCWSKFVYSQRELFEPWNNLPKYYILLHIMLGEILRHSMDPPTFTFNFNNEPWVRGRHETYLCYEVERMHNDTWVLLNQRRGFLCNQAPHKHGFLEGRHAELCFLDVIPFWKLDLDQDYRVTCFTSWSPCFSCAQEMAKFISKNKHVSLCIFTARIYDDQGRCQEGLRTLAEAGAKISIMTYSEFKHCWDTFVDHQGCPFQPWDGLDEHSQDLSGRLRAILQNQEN
In short: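 HeLa cells stably expressing Vif and A3G-eYFP, 700 cells/well, incubated overnight at 37 deg C, then exposed to compound overnight at 37 deg C. Inhibition of Vif-mediated degradation read as increased yellow fluorescence (Ex 488/Em 500-530) by laser-scanning cytometry.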

[19] = system: Zika virus NS2B-NS3 protease; test: Primary screen GU AMC qHTS for Zika virus inhibitors (AID 1347154); further: nearly all actives have a fitted effect of over 70% in size
In short: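 Unlinked Zika NS2B hydrophilic domain/NS3 protease domain noncovalent complex (25 nM final) in 10 mM Tris-HCl pH 8.0, 0.01% Tween 20, with AMC peptide substrate. Fluorescence (ex 340, em 450 nm) change over 15 min, room temperature; percent inhibition fitted to 4-parameter Hill equation.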

[20] = Primary qHTS for small molecule stabilizers of the endoplasmic reticulum resident proteome: Secreted ER Calcium Modulated Protein (SERCaMP) assay (AID 1508630)
In short: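 GLuc-SERCaMP-expressing SH-SY5Y cells, pretreated 16 h with compound, are challenged with thapsigargin to empty ER calcium stores; after 4 h, coelenterazine is added directly to the medium and luminescence is imaged.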

## O=C(OCCN1CCCCC1)c1c[nH]c2ccccc12
[1]
  Potency: 10 µM (active)
[2]
  Potency: inactive
[3]
  Potency: inactive
[4]
  Potency: inactive
[5]
  Potency: 8.91 µM (active)
[6]
  Potency: inactive
[7]
  outcome: inactive
[8]
  Potency: inactive
[9]
  Potency: inactive
[10]
  Potency: inactive
[11]
  Potency: inactive
[12]
  Potency: inactive
[13]
  Potency: inactive
[14]
  outcome: inactive
[15]
  outcome: inactive
[16]
  outcome: inactive
[17]
  outcome: inactive
[18]
  Potency: inactive
[19]
  Potency: inactive
[20]
  Potency: inactive
